Test results reported in PubChem BioAssay (NCATS).
Inconclusive results are not listed. Where a call stands in place of a potency, no number is given. Activity calls are given as the source filed them. The call rests on the fitted dose curve; in most records, active means well fitted inhibition curve with a large enough effect; inconclusive means small, poorly fitted or top-dose-only effect; inactive means flat fitted curve, though single readings scatter.

biological target: Aldehyde dehydrogenase, mitochondrial (Homo sapiens) (UniProt P05091); assay: qHTS for Inhibitors of the Aldehyde Dehydrogenase Family (ALDH2) Primary screen (AID 2061308); settings: ALDH2 enzyme inhibition qHTS, 1536-well; series mostly up to 56 µM; further: nearly all actives have a fitted effect of over 55% in size

SMILES	Potency
O=C(Nc1ccc([S+](=O)([O-])Nc2nccs2)cc1)c1ncn[nH]1	inactive
Cc1cc2c(s1)c1cnn(Cc3cc(F)cc(F)c3)c(=O)c1n2C	inactive
Cn1nnnc1Sc1ncnc2scc(-c3ccccc3C#N)c12	inactive
CC(=O)Nc1ccc(S(=O)(=O)N2CCN(S(=O)(=O)c3c(F)cccc3F)CC2)cc1	inactive
COc1ccc(C2=Nn3c(nnc3-c3ccccc3OC)SC2)cc1O[C@H]1CCOC1	inactive
CCCn1c(C)nc2c(N3CCOCC3)nc(C)nc21	inactive
Cc1ccc(S(=O)(=O)N2CCN(c3nc(-c4ccco4)nc4ccccc34)CC2)cc1	inactive
O=S(=O)(NCc1cccc2ccccc12)c1cc(Cl)c(Oc2cccc(N3CCNCC3)c2)s1	inactive
C[S+](=O)([O-])c1ccc(C(=O)OCC(=O)N2CCNC(=O)C2)cc1[N+](=O)[O-]	inactive
c1c[nH]c(CNc2ncnc3ccc(-c4ccoc4)cc23)n1	inactive
Cc1cc(C)nc(NC(=S)N2CCN(c3cc(C(F)(F)F)nc(C)n3)CC2)c1	inactive
CCOC(=O)C1CCN(C(=O)C(C)(C)NC(=O)Nc2cccc(OC)c2)CC1	inactive
Cc1ccc(S(=O)(=O)Nc2ccc(F)cc2C(=O)Nc2nc(-c3ccccc3)cs2)cc1	inactive
Cn1c2cc(C(=O)O)sc2c2cnn(Cc3ccccc3F)c(=O)c21	inactive
O=C(OCC#CCSc1nnc(-c2cccc3ccccc23)o1)c1ccc(F)c(F)c1	inactive
Cc1ccc(-c2cc(C(=O)Nc3cccc(Cl)c3)c3ccccc3n2)cc1C	inactive
